# Test results reported in PMC5700166.
# Molecular target: T1, GST-Aq-NF-kB (Amphimedon queenslandica, UniProt A9Y5G7 2-389)
# T1 sequence: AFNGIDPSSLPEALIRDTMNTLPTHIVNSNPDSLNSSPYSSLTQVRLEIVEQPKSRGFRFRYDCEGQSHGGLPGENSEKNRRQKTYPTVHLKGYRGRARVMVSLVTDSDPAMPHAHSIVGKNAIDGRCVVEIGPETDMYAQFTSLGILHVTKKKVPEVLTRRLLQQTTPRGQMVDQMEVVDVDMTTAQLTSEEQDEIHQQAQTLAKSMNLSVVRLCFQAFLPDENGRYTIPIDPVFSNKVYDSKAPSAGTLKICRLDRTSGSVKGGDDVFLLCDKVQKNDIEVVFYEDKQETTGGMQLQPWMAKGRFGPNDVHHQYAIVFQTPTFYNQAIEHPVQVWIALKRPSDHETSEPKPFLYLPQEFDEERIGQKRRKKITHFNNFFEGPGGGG
# Assay: protein-binding microarray (PBM); PBM: ~300 nM protein, 6 mM HEPES pH 7.8, 80 mM KCl, 0.5 mM EDTA, 0.5 mM EGTA, 6% glycerol, 35 ng/ul poly-dIdC, 1% milk, 1 h, room temperature; Ap Aiptasia and Nv Nematostella (sea anemones) / Co Capsaspora / Aq Amphimedon (sponge) / Dm Drosophila / Hu human; RHD is the Rel homology domain; high values mean tight binding
# Settings: dsDNA, one strand shown
row,Sequence,binding signal
1,CCGATTAACATCACCCGGGAAAATGATGTTAATCGGGTCTTGATTCGCTTGACGCTGCTG,2.6 z-score
2,CCGATTAACATCAGGAACACCCCTGATGTTAATCGGGTCTTGATTCGCTTGACGCTGCTG,4.23 z-score
3,CCGATTAACATCAGGGGGGGTTATGATGTTAATCGGGTCTTGATTCGCTTGACGCTGCTG,5.06 z-score
4,CCGATTAACATCAAAATTCCCAATGATGTTAATCGGGTCTTGATTCGCTTGACGCTGCTG,4.03 z-score
5,CCGATTAACATCAATTTTTCCCATGATGTTAATCGGGTCTTGATTCGCTTGACGCTGCTG,3.27 z-score
6,CCGATTAACATCAGGATATTCCCTGATGTTAATCGGGTCTTGATTCGCTTGACGCTGCTG,6.63 z-score
7,CCGATTAACATCAGGGATCCCCATGATGTTAATCGGGTCTTGATTCGCTTGACGCTGCTG,4.64 z-score
8,CCGATTAACATCAATGCACCCCCTGATGTTAATCGGGTCTTGATTCGCTTGACGCTGCTG,3.4 z-score
9,CCGATTAACATCAAACAGGGAAATGATGTTAATCGGGTCTTGATTCGCTTGACGCTGCTG,3.23 z-score
10,CCGATTAACATCAGGGTTTTTTATGATGTTAATCGGGTCTTGATTCGCTTGACGCTGCTG,6.24 z-score
11,CCGATTAACATCAAATTCCCACTTGATGTTAATCGGGTCTTGATTCGCTTGACGCTGCTG,2.47 z-score
12,CCGATTAACATCAGGGGTTTCACTGATGTTAATCGGGTCTTGATTCGCTTGACGCTGCTG,4.84 z-score
13,CCGATTAACATCAGGGGAATGACTGATGTTAATCGGGTCTTGATTCGCTTGACGCTGCTG,5.09 z-score
14,CCGATTAACATCAGGAATTCCCATGATGTTAATCGGGTCTTGATTCGCTTGACGCTGCTG,7.09 z-score
15,CCGATTAACATCAGGGAAACCCATGATGTTAATCGGGTCTTGATTCGCTTGACGCTGCTG,4.85 z-score
16,CCGATTAACATCACGGAAACCCCTGATGTTAATCGGGTCTTGATTCGCTTGACGCTGCTG,5.38 z-score
17,CCGATTAACATCAAATCGGGAAATGATGTTAATCGGGTCTTGATTCGCTTGACGCTGCTG,1.61 z-score
18,CCGATTAACATCAGGCACTCCCCTGATGTTAATCGGGTCTTGATTCGCTTGACGCTGCTG,4.71 z-score
19,CCGATTAACATCACACCCCCCCCTGATGTTAATCGGGTCTTGATTCGCTTGACGCTGCTG,4.16 z-score
20,CCGATTAACATCAGGGGCACCCCTGATGTTAATCGGGTCTTGATTCGCTTGACGCTGCTG,7.19 z-score

row,Sequence,binding signal
1,CCGATTAACATCAGGGAGCTCCCTGATGTTAATCGGGTCTTGATTCGCTTGACGCTGCTG,6.36 z-score
2,CCGATTAACATCAGAATCTCCCATGATGTTAATCGGGTCTTGATTCGCTTGACGCTGCTG,2.73 z-score
3,CCGATTAACATCAATATACCCCCTGATGTTAATCGGGTCTTGATTCGCTTGACGCTGCTG,4.03 z-score
4,CCGATTAACATCAAGGAATACCCTGATGTTAATCGGGTCTTGATTCGCTTGACGCTGCTG,5.58 z-score
5,CCGATTAACATCAAATTCCCAGCTGATGTTAATCGGGTCTTGATTCGCTTGACGCTGCTG,2.48 z-score
6,CCGATTAACATCAAAATTCCCGGTGATGTTAATCGGGTCTTGATTCGCTTGACGCTGCTG,5.5 z-score
7,CCGATTAACATCACCCGATTCCCTGATGTTAATCGGGTCTTGATTCGCTTGACGCTGCTG,2.54 z-score
8,CCGATTAACATCACCCCCCCCCGTGATGTTAATCGGGTCTTGATTCGCTTGACGCTGCTG,5.46 z-score
9,CCGATTAACATCAAACAAACCCCTGATGTTAATCGGGTCTTGATTCGCTTGACGCTGCTG,3.95 z-score
10,CCGATTAACATCAAGAATTCCCATGATGTTAATCGGGTCTTGATTCGCTTGACGCTGCTG,4.33 z-score
11,CCGATTAACATCAGGGGGCATTATGATGTTAATCGGGTCTTGATTCGCTTGACGCTGCTG,4.27 z-score
12,CCGATTAACATCAAAAATCCCTATGATGTTAATCGGGTCTTGATTCGCTTGACGCTGCTG,5.85 z-score
13,CCGATTAACATCAGGGGAGTAAATGATGTTAATCGGGTCTTGATTCGCTTGACGCTGCTG,3 z-score
14,CCGATTAACATCACGTTCCCCCCTGATGTTAATCGGGTCTTGATTCGCTTGACGCTGCTG,4.43 z-score
15,CCGATTAACATCACTGTTTTCCCTGATGTTAATCGGGTCTTGATTCGCTTGACGCTGCTG,3.31 z-score
16,CCGATTAACATCAGAGTCCCCCCTGATGTTAATCGGGTCTTGATTCGCTTGACGCTGCTG,4.89 z-score
17,CCGATTAACATCAGTTCCCCCCATGATGTTAATCGGGTCTTGATTCGCTTGACGCTGCTG,3.91 z-score
18,CCGATTAACATCAGGACTACCCCTGATGTTAATCGGGTCTTGATTCGCTTGACGCTGCTG,6.48 z-score
19,CCGATTAACATCAAAGGTCCCCCTGATGTTAATCGGGTCTTGATTCGCTTGACGCTGCTG,4.58 z-score
